Assay results: PubChem BioAssay (EPA / NIEHS)
Calls of active or inactive are those of the source. The calls were made as follows: active = hit-call score of the fitted dose curve at least 0.9, where 1 is the maximum; inactive = score below 0.9.

Assays:
[1] = read-out: Thrombomodulin, THBD (gene 7056); assay: BSK_CASM3C_Thrombomodulin: BioMAP Diversity Plus: CASM3C Assay for Thrombomodulin Biomarker Activity (AID 2283051); settings: primary human coronary artery smooth muscle cells; actives raise or lower the signal;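 also: thrombomodulin protein level measured by ELISA 24 h after dosing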
[2] = read-out: Tissue Factor, F3 (gene 2152); assay: BSK_CASM3C_TissueFactor: BioMAP Diversity Plus: CASM3C Assay for Tissue Factor Biomarker Activity (AID 2283052); settings: primary human coronary artery smooth muscle cells; actives raise or lower the signal;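 also: cell surface tissue factor protein level read by ELISA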
[3] = read-out: Interferon-gamma inducible Protein 10 (IP10), CXCL10 (gene 3627); assay: BSK_hDFCGF_IP10: BioMAP Diversity Plus: hDFCGF Assay for Interferon-gamma inducible Protein 10 (IP10) Biomarker Activity (AID 2283053); settings: primary human foreskin fibroblasts; actives raise or lower the signal
Method in brief: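 IP-10 levels, quantified by ELISA, are taken from human foreskin fibroblast cultures 24 h after chemical treatment, with DMSO serving as negative control and baseline for bidirectional analysis.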

[4] = read-out: Urokinase-type plasminogen activator receptor (uPAR), PLAUR (gene 5329); assay: BSK_CASM3C_uPAR: BioMAP Diversity Plus: CASM3C Assay for Urokinase-type plasminogen activator receptor (uPAR) Biomarker Activity (AID 2283054); settings: primary human coronary artery smooth muscle cells; actives raise or lower the signal;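 also: cell-surface uPAR protein level quantified by ELISA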
[5] = read-out: Vascular cell adhesion molecule 1 (VCAM1), VCAM1 (gene 7412); assay: BSK_CASM3C_VCAM1: BioMAP Diversity Plus: CASM3C Assay for Vascular cell adhesion molecule 1 (VCAM1) Biomarker Activity (AID 2283055); settings: primary human coronary artery smooth muscle cells; actives raise or lower the signal;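 also: VCAM-1 protein level quantified by ELISA on the cells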
[6] = read-out: Collagen III, COL3A1 (gene 1281); assay: BSK_hDFCGF_CollagenIII: BioMAP Diversity Plus: hDFCGF Assay for Collagen III Biomarker Activity (AID 2283056); settings: primary human foreskin fibroblasts; actives raise or lower the signal
Method in brief: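 Human foreskin primary fibroblasts were exposed to test chemicals for 24 h, after which collagen III was quantified by ELISA. Activity was fitted bidirectionally against DMSO as negative control and baseline.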

[7] = read-out: Epidermal growth factor receptor (EGFR), EGFR (gene 1956); assay: BSK_hDFCGF_EGFR: BioMAP Diversity Plus: hDFCGF Assay for Epidermal growth factor receptor (EGFR) Biomarker Activity (AID 2283057); settings: primary human foreskin fibroblasts; actives raise or lower the signal
Method in brief: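 Measured by ELISA: EGFR levels on primary human foreskin fibroblasts 24 h after chemical treatment, analysed relative to DMSO with bidirectional fitting.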

[8] = read-out: Interleukin-8 (IL8), CXCL8 (gene 3576); assay: BSK_hDFCGF_IL8: BioMAP Diversity Plus: hDFCGF Assay for Interleukin-8 (IL8) Biomarker Activity (AID 2283058); settings: primary human foreskin fibroblasts; actives raise or lower the signal
Method in brief: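 hDFCGF human dermal fibroblasts; 24 h chemical exposure; IL-8 by ELISA; bidirectional curve fit vs DMSO baseline; gain or loss of signal scored.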

[9] = BSK_hDFCGF_Proliferation: Cell Proliferation Assessment in the BioMAP Diversity Plus: hDFCGF Assay (AID 2283059); settings: primary human foreskin fibroblasts;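 also: curves fitted for both rise and fall of signal versus DMSO baseline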
Method in brief: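 Steps: dose primary human dermal fibroblasts (foreskin); […] fix in 10% TCA; stain with 0.1% SRB; read 560 nm; fit gain or loss of signal against DMSO.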

[10] = read-out: Macrophage colony-stimulating factor (MCSF), CSF1 (gene 1435); assay: BSK_hDFCGF_MCSF: BioMAP Diversity Plus: hDFCGF Assay for Macrophage colony-stimulating factor (MCSF) Biomarker Activity (AID 2283060); settings: primary human foreskin fibroblasts; actives raise or lower the signal
Method in brief: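 Human foreskin primary fibroblasts were treated with test chemical for 24 h, and M-CSF was then measured by ELISA. Data were fitted bidirectionally against DMSO as the negative control and activity baseline.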

[11] = BSK_hDFCGF_SRB: Viability Assessment in the BioMAP Diversity Plus: hDFCGF Assay (AID 2283061); settings: primary human foreskin fibroblasts;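 also: cells exposed to compound for 24 h before the read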
Method in brief: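 Human foreskin primary fibroblasts were treated with compound and assessed 24 h after dosing. Total protein was measured by sulforhodamine B staining (0.1% SRB after 10% TCA fixation, 560 nm read) as a cytotoxicity marker, with bidirectional fitting against DMSO baseline.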

[12] = read-out: TIMP metallopeptidase inhibitor 1 (TIMP1), TIMP1 (gene 7076); assay: BSK_hDFCGF_TIMP1: BioMAP Diversity Plus: hDFCGF Assay for TIMP metallopeptidase inhibitor 1 (TIMP1) Biomarker Activity (AID 2283062); settings: primary human foreskin fibroblasts; actives raise or lower the signal
Method in brief: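 Primary human foreskin fibroblasts in the hDFCGF system were dosed with compound for 24 h, then TIMP-1 was measured by ELISA. Activity was fitted bidirectionally relative to DMSO control; parallel SRB staining assessed cytotoxicity.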

[13] = read-out: Monokine induced gamma interferon (MIG), CXCL9 (gene 4283); assay: BSK_hDFCGF_MIG: BioMAP Diversity Plus: hDFCGF Assay for Monokine induced gamma interferon (MIG) Biomarker Activity (AID 2283063); settings: primary human foreskin fibroblasts; actives raise or lower the signal
Method in brief: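 ELISA read-out of MIG from primary human dermal fibroblasts 24 h post-dosing. Gain or loss of signal fitted bidirectionally, DMSO as baseline.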

[14] = read-out: Matrix Metallopeptidase 1 (MMP1), MMP1 (gene 4312); assay: BSK_hDFCGF_MMP1: BioMAP Diversity Plus: hDFCGF Assay for Matrix Metallopeptidase 1 (MMP1) Biomarker Activity (AID 2283064); settings: primary human foreskin fibroblasts; actives raise or lower the signal
Method in brief: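 Primary human foreskin fibroblasts in the hDFCGF system were dosed with test chemical, and MMP1 was measured by ELISA 24 h later. Values come from bidirectional curve fitting against the DMSO baseline.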

[15] = read-out: Vascular cell adhesion molecule 1 (VCAM1), VCAM1 (gene 7412); assay: BSK_hDFCGF_VCAM1: BioMAP Diversity Plus: hDFCGF Assay for Vascular cell adhesion molecule 1 (VCAM1) Biomarker Activity (AID 2283065); settings: primary human foreskin fibroblasts; actives raise or lower the signal
Method in brief: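 Primary human foreskin fibroblasts (hDFCGF system) were dosed with chemical and VCAM-1 was measured by ELISA 24 h later. Bidirectional curve fitting used DMSO as negative control and activity baseline.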

[16] = read-out: Plasminogen activator inhibitor-1 (PAI1), SERPINE1 (gene 5054); assay: BSK_hDFCGF_PAI1: BioMAP Diversity Plus: hDFCGF Assay for Plasminogen activator inhibitor-1 (PAI1) Biomarker Activity (AID 2283066); settings: primary human foreskin fibroblasts; actives raise or lower the signal
Method in brief: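 PAI-1 levels, determined by ELISA, served as the endpoint in human foreskin fibroblast cultures exposed to compound for 24 h, with DMSO as baseline.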

[17] = read-out: Intercellular Adhesion Molecule 1 (ICAM1), ICAM1 (gene 3383); assay: BSK_KF3CT_ICAM1: BioMAP Diversity Plus: KF3CT Assay for Intercellular Adhesion Molecule 1 (ICAM1) Biomarker Activity (AID 2283067); settings: primary human keratinocytes with fibroblasts; actives raise or lower the signal
Method in brief: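 Human keratinocyte plus foreskin fibroblast primary co-culture was exposed to chemical for 24 h. ICAM-1 was then quantified by ELISA, and the data were fit bidirectionally against DMSO as the negative control and baseline.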

[18] = read-out: Interferon-gamma inducible Protein 10 (IP10), CXCL10 (gene 3627); assay: BSK_KF3CT_IP10: BioMAP Diversity Plus: KF3CT Assay for Interferon-gamma inducible Protein 10 (IP10) Biomarker Activity (AID 2283068); settings: primary human keratinocytes with fibroblasts; actives raise or lower the signal
Method in brief: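 KF3CT co-culture (keratinocytes + foreskin fibroblasts), 24 h compound, IP-10 by ELISA; bidirectional fit vs DMSO baseline.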

[19] = BSK_KF3CT_SRB: Viability Assessment in the BioMAP Diversity Plus: KF3CT Assay (AID 2283069); settings: primary human keratinocytes with fibroblasts
Method in brief: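 Human primary keratinocyte plus foreskin fibroblast co-culture exposed to chemicals for 24 h. Total protein measured by 0.1% sulforhodamine B staining after 10% TCA fixation, read at 560 nm; bidirectional fitting versus DMSO baseline.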

[20] = read-out: Interleukin-1 alpha (IL1a), IL1A (gene 3552); assay: BSK_KF3CT_IL1a: BioMAP Diversity Plus: KF3CT Assay for Interleukin-1 alpha (IL1a) Biomarker Activity (AID 2283070); settings: primary human keratinocytes with fibroblasts; actives raise or lower the signal
Method in brief: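 Human keratinocyte plus foreskin fibroblast primary co-culture, sampled 24 h after chemical dosing. IL-1a measured by ELISA; responses fitted bidirectionally against DMSO baseline (negative control), so gain or loss of signal both count.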

Measured: AC50

Cc1cc(C2CC2)nc(Nc2ccccc2)n1
active: [1] 27.8 µM | [3] 6.65 µM | [9] 15 µM | [18] 20 µM
inactive: all other assays above

FC(F)C(F)(F)OCC(Cn1cncn1)c1ccc(Cl)cc1Cl (centres undefined)
active: [3] 27.8 µM | [9] 5.24 µM | [10] 23.4 µM | [16] 19.4 µM
inactive: all other assays above

CCCCOC(=O)c1ccccc1C(=O)O
inactive: all assays above

CCOP(=S)(OCC)Oc1cc(C)nc(C(C)C)n1
not listed: [19]
inactive: all other assays above

CN(C)NC(=O)CCC(=O)O
inactive: all assays above

COc1cccc(C(=O)NN(C(=O)c2cc(C)cc(C)c2)C(C)(C)C)c1C
inactive: all assays above
